Compound activity (PubChem BioAssay)
Most compounds without a hit are left out; they make up all but 1% or so of the library.
PTHR1 ag – qHTS for PTHR1 Agonists: Primary Screen; Potency, µM (highest dose often 115 µM), actives largely listed as activators; hit rate 0.075% among 410,000; HEK293 GP2 PTHR1 cells, GloSensor cAMP luminescence, 1 h; Parathyroid hormone/parathyroid hormone-related peptide receptor (Homo sapiens), Q03431; also: nearly all actives have a fitted effect of over 55% in size
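HEK-293-derived GP2 cells expressing PTHR1 and a GloSensor cAMP reporter, 3,000/well, plated overnight, given luciferin plus IBMX (each 0.5 mM as added) for 1 h at 37 °C, then compound for 1 h at 37 °C. Luminescence was read after 15 min at room temperature.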
gsp antag – qHTS for Antagonists of gsp, the Etiologic Mutation Responsible for Fibrous Dysplasia/McCune-Albright Syndrome: qHTS. gsp-mutant cells, cAMP HTRF, 30 min. Potency, µM (titrated, usually from 76.9 µM), most hits filed as inhibitors. hit rate 0.4% among 340,000. AID 624288, 2012; calls by dose curve; cell line not stated here;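 also: intracellular cAMP measured with PDE inhibitor Ro 20-1724 present during compound exposure; nearly all actives have a fitted effect of over 65% in size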
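HTRF cAMP read-out (cAMP-d2 plus anti-cAMP antibody-K in lysis buffer, 30 min RT). Before lysis, cells are exposed to compounds with […] for 30 min at 37C in DPBS containing Ca/Mg, BSA and Tween 20.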
RXFP1 antag – qHTS Assay for Antagonists of the Relaxin Receptor RXFP1; activity change, negative = inhibition, % at 57.5 µM; hit rate 0.59% among 350,000; Relaxin receptor 1 (Homo sapiens), Q9HBX9; HEK293-RXFP1, relaxin-stimulated cAMP HTRF, 30 min; stronger effect = lower value;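 active = activity change of -60% or lower, but not beyond a set lower limit; inconclusive = change between -60% and -40%, or beyond the set limit; inactive = change above -40%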
Target sequence (Q9HBX9 whole entry, looked up): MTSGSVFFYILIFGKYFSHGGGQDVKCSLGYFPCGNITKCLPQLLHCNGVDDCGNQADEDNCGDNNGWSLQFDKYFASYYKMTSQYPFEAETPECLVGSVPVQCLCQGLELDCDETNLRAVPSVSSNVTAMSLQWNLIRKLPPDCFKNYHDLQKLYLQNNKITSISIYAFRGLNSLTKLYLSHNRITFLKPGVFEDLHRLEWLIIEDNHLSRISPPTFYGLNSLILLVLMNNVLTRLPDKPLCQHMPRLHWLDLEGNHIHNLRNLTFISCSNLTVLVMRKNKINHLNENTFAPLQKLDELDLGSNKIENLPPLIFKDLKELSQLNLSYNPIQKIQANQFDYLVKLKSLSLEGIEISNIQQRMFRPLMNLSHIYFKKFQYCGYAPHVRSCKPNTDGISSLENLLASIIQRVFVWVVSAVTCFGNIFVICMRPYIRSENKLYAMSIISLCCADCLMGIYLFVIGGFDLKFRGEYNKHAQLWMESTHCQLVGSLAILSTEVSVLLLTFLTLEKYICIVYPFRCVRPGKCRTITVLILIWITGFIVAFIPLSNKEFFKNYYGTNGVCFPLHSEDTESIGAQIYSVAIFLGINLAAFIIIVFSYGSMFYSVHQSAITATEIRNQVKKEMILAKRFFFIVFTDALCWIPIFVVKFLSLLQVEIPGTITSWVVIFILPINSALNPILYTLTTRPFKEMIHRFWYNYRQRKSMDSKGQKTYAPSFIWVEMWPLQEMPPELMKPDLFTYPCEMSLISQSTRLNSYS
gsp ag – qHTS for Agonist of gsp, the Etiologic Mutation Responsible for Fibrous Dysplasia/McCune-Albright Syndrome: qHTS | Potency, µM (top dose mostly 76.9 µM), most hits filed as activators | AID 624287, 2012 | hit rate 0.13% among 340,000 | gsp mutant cells, cAMP HTRF, 30 min; active = well fitted activation curve with a large enough effect; inconclusive = small, poorly fitted or top-dose-only effect, or another doubt; inactive = no such curve, though single readings can be large or run the other way; cell line not stated here;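 also: phosphodiesterase inhibitor Ro 20-1724 added with compounds to block cAMP breakdown; nearly all actives have a fitted effect of over 60% in size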
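Cells stably selected in G418 were plated at 2000/well, grown 16-24 hr, then given compounds in DMSO with the PDE inhibitor […] (300 uM solution added) for 30 min at 37C; cAMP was read by HTRF.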
RXFP1 agonist – qHTS Assay for Agonists of the Relaxin Receptor RXFP1; hit rate 0.3% among 370,000; HEK293T-RXFP1 cAMP TR-FRET, 30 min; response scale: percent of porcine relaxin response, buffer zero; Potency, µM (highest dose often 57.5 µM), most hits filed as activators; Relaxin receptor 1 (Homo sapiens), Q9HBX9; also: nearly all actives have a fitted effect of over 60% in size
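cAMP rise read by TR-FRET after 30 min, 37C compound exposure (up to 58 uM) in RXFP1-transfected HEK293 cells with Ro 20174 present. EC50 from Hill-equation fits, with 29 nM porcine relaxin as 100% and buffer as basal.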
Of the large screens only hits and unclear results are named; the others gave an inactive call; ! = not confirmed by another sample. Unless noted, calls follow the shape of the dose curve; as a rule, active = well fitted curve in the direction sought with a large enough effect; inconclusive = small, poorly fitted or top-dose-only effect, or another doubt; inactive = no such curve, though single readings can be large; an effect the other way counts as inactive or inconclusive.

COc1ccc(/C=N/NC(=O)c2cccnc2)cc1COc1ccc([N+](=O)[O-])cc1	RXFP1 antag -85
CC(C)(C)c1csc(NC(=O)c2cccnc2)n1	gsp ag inconclusive
CCc1nc2ccc(C(=O)NCCc3ccc(OC)cc3OC)cc2nc1CC	RXFP1 antag -71 (no result: gsp antag, gsp ag)
Cc1cc(O)c(CN2CCN(c3ccc(F)cc3)CC2)c2oc(=O)cc(C)c12	RXFP1 agonist 25µM (no result: gsp antag, gsp ag)
Cc1ccc2oc(=O)c3cc(C(=O)Nc4ccccc4C(N)=O)sc3c2c1	none (no result: gsp antag, RXFP1 antag, gsp ag)
Cc1ccc(S(=O)(=O)N2CCOCC2)cc1NC(=O)COc1ccc(C(=O)c2ccccc2)cc1	gsp antag 25µM, gsp ag 7.9µM
CN(C)c1ccc(NC(=O)Cn2c(SCc3ccc(F)cc3)nc3cccnc32)cc1	PTHR1 ag 50µM, RXFP1 agonist inconclusive (no result: gsp antag, gsp ag)
CCOc1ccc(OCC)c(NC(=O)Cn2nc(CC)n3c(cc4sccc43)c2=O)c1	none (no result: gsp antag, gsp ag)
Cc1ccccc1OCCCCn1c(CCNC(=O)C(C)(C)C)nc2ccccc21	RXFP1 antag -62.8 (no result: gsp antag, gsp ag)
CC(C)(C)C(=O)NCCc1nc2ccccc2n1CCCCOc1ccc(Cl)cc1	RXFP1 antag -84.9 (no result: gsp antag, gsp ag)
CCCc1nnc(NC(=O)c2nc(S(=O)(=O)Cc3cccc(C)c3)ncc2Cl)s1	gsp antag 28µM
N#CC1=C(N)SC(N)=C(C#N)C1c1ccc(C(F)(F)F)cc1	none (no result: PTHR1 ag, gsp antag, RXFP1 antag, gsp ag)
CC(C)(C)NCC(O)COc1ccccc1OCC1CCCO1 (centres undefined)	none (no result: PTHR1 ag, gsp antag, gsp ag, RXFP1 agonist)
Oc1c(C(Nc2nccs2)c2ccc(C(F)(F)F)cc2)ccc2cccnc12 (centres undefined)	RXFP1 antag inconclusive
O=C(O)c1cccc(Nc2ncnc3ccc(Br)cc23)c1	PTHR1 ag 8.9µM!
CCc1nc(SCC(=O)c2ccccc2)c2c(=O)n(C)c(=O)n(C)c2n1	RXFP1 antag inconclusive
N/C(=N\OC(=O)COc1ccc2ccccc2c1Br)c1ccccn1	gsp ag inconclusive, RXFP1 agonist 16µM
CCn1c(=O)c([N+](=O)[O-])c(NCCc2ccccc2)c2ccccc21	gsp antag 40µM
O=C(CSc1nc2cc(C(=O)NC3CCCC3)ccc2c(=O)n1CC1CCCO1)c1cccc(Cl)c1 (centres undefined)	none (no result: gsp antag, RXFP1 antag, gsp ag)
COc1cccc(CNC(=O)c2ccc(-c3nc(CS(=O)(=O)c4ccccc4)c(C)o3)cc2)c1	none (no result: gsp antag, gsp ag)
COc1ccc(/C=N/NC(=O)c2nnn(-c3nonc3N)c2-c2cccs2)cc1OC	none
CC(C)/C(C=O)=C(/NC1CCCCC1)c1ccccc1	RXFP1 antag -63 (no result: RXFP1 agonist)
O=S(=O)(NCC(c1cccs1)S(=O)(=O)c1ccccc1)c1ccccc1 (centres undefined)	none (no result: gsp antag, gsp ag)
COc1cc(NC(=S)NCCO)c(OC)cc1Cl	none
CC(C)=NNc1nc2c(c(=O)[nH]c(=O)n2C)n1CCc1ccccc1	RXFP1 antag -70
Cc1cccc(OCC(O)Cn2c(=N)n(CCN3CCCCC3)c3ccccc32)c1 (centres undefined)	RXFP1 antag -63!
Cc1ccc(-c2n[nH]c(=S)n2/N=C/C=C/c2ccccc2[N+](=O)[O-])cc1	none
Cc1nc2c(C(=O)NCCc3ccc(Cl)cc3)c[nH]n2c(=O)c1Cc1ccccc1F	none (no result: gsp antag, RXFP1 antag, gsp ag)
Cc1ccc(N(C)C(=O)Cn2cc(S(=O)(=O)N3CCCC3)c(S(=O)(=O)N3CCCC3)c2)cc1	none (no result: gsp antag, gsp ag)
Cc1ccc(C(=O)C2=C(O)C(=O)N(CCCn3ccnc3)C2c2ccc(OC(C)C)cc2)o1 (centres undefined)	gsp ag inconclusive, RXFP1 agonist 16µM
C=C(CCC(=O)c1ccccc1)C(=O)c1ccccc1	RXFP1 antag -67
O=C1C(Br)=Cc2cccc3cccc1c23	gsp antag inconclusive, RXFP1 antag -69
CN(CC(=O)Nc1ccc(Cl)c(Cl)c1)Cc1nnc(-c2ccc(F)cc2)o1	RXFP1 antag -63
COc1cccc(C(=O)Nc2nc(-c3nnn(-c4ccccc4C(F)(F)F)c3C)ns2)c1	none (no result: gsp antag, RXFP1 antag, gsp ag)
O=C1CN(c2nc(-c3cccnc3)nc3sc4c(c23)CCCC4)CCN1	gsp ag 25µM
COc1ccccc1CCC(=O)NC1CCCN(c2ccc(C(F)(F)F)cn2)C1 (centres undefined)	RXFP1 antag -99
O=S(=O)(Nc1nc2ccccc2nc1Nc1cccc(S(=O)(=O)N2CCCCC2)c1)c1ccccc1	gsp antag 35µM
CCOC(=O)C1=C(N)Oc2ccc3ccccc3c2C1c1cccc(O)c1 (centres undefined)	none
O=C(c1cccs1)N1CCN(c2nnc(-c3ccccc3)c3ccccc23)CC1	none
CN1C(=O)/C(=C/c2ccccc2Cl)Sc2ccc(C(=O)N3CCCC3)cc21	gsp antag 32µM
CCOC(=O)c1c(C)[nH]c(C(=O)OCC(=O)N2c3ccccc3CC2C)c1C (centres undefined)	none
COc1ccc(-c2cc(-c3cccs3)c(C#N)c(SCC(=O)NCc3ccco3)n2)cc1	none
COc1cc(OC)c(NC(=O)c2ccccc2F)cc1Cl	gsp ag inconclusive
CCOC(=O)C1CCCN(C(=O)c2ccc3c(c2)N(C)C(=O)/C(=C/c2ccccc2Cl)S3)C1 (centres undefined)	gsp antag 11µM
COc1cc(-c2ccno2)ccc1S(=O)(=O)N1CCN(c2ccc(F)cc2)CC1	none (no result: gsp antag, gsp ag)
O=C(Oc1ccc2c(c1)OCC2=O)c1ccc(Cl)cc1	RXFP1 antag -60
CN(C)CCC(=O)N1C/C(=C/c2ccccc2)C(=O)/C(=C\c2ccccc2)C1	RXFP1 antag -114 (no result: RXFP1 agonist)
O=C(Nc1ccc(F)cc1F)c1ccc2c(c1)CCN2S(=O)(=O)c1ccc(Cl)cc1	none (no result: gsp antag, gsp ag)
CC(CCc1ccccc1)NC(=O)c1ccccc1F (centres undefined)	none
CC(C)CC(=O)n1sc(NC(=O)c2ccccc2)nc1=O	gsp antag 28µM
CC(=O)Oc1ccc(C2(c3ccc(OC(C)=O)cc3)Oc3ccccc3NC2=O)cc1	none (no result: PTHR1 ag, gsp antag, gsp ag, RXFP1 agonist)
Cn1c(=O)c2[nH]c(CN(Cc3ccccc3)Cc3ccccc3)nc2n(C)c1=O	none
Cc1cc(Br)c2[nH]cc(CCNC(=O)c3ccco3)c2c1	RXFP1 antag -88
COc1ccc(CNCc2c(C(=O)O)c(C)n(Cc3ccccc3C)c2C)c(OC)c1	none (no result: gsp antag, gsp ag)
Cn1c(=O)c2c(ncn2CC(=O)NC2CCCCC2)n(C)c1=O	PTHR1 ag inconclusive, gsp ag 13µM, RXFP1 agonist 16µM
CC(OC(=O)CN(C)S(=O)(=O)c1ccc(Cl)cc1)C(=O)Nc1cccc(Cl)c1 (centres undefined)	gsp antag 40µM
C/C(O)=C(/C#N)c1nc2ccccc2[nH]1	none
O=C(Nc1ccc(N2CCN(C(=O)c3cccs3)CC2)cc1)c1ccc(F)cc1	RXFP1 antag -66
CC(=O)c1ccc(NC(=O)c2ccc(NC(=O)CCS(=O)(=O)c3cccs3)cc2)cc1	gsp antag inconclusive, RXFP1 antag inconclusive
